Results from the supplement of paper PMC3545927.
The other results are listed elsewhere or left out. No count for the full screen is at hand.

Target: furin, P09958
Test: furin cleavage Z-score vs untreated control; higher = more cleavage, active = 3.5 or more, inactive = 1 or less, 8 variable residues between constant flanks
Method in brief: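 The cleavage Z-score was derived for purified furin acting on 8-mer peptides held on magnetic beads and fused to a cDNA oligonucleotide. Digests lasted 7.5, 15 or 30 min at 1:10 enzyme:substrate in 50 mM HEPES pH 7.5 with CaCl2 and NaCl. Sequencing counts of released DNA, log-transformed against furin-free reactions, were lowess-adjusted and scaled by median absolute deviation.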

furin, P09958, sequence (P09958 whole entry): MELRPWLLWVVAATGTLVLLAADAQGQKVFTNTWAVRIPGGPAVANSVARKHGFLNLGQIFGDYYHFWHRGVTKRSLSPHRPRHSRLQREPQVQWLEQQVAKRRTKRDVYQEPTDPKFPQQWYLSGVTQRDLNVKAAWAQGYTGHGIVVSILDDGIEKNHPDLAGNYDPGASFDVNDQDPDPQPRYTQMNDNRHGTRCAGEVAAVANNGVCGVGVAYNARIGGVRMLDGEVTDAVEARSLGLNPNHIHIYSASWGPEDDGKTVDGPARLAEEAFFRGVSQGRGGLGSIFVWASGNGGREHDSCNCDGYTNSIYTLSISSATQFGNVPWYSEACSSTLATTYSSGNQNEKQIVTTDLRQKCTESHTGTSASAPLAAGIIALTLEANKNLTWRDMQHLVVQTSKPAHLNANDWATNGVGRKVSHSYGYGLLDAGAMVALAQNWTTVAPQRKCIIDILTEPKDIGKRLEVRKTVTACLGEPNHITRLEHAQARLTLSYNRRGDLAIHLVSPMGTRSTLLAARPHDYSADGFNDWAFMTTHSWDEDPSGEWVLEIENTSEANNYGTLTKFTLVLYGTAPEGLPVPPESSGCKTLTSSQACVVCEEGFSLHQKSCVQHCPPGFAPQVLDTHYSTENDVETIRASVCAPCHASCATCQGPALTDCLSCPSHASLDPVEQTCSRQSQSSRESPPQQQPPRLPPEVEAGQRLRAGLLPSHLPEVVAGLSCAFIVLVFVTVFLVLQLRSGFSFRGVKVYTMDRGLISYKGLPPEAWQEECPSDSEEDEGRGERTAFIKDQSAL

B1: HC699 (peptide)
chain: CAVCWTVYHGAGNASASA
With B1 the “furin cleavage Z-score” value (7.5 min) was -0.241 (inactive), the “furin cleavage Z-score” value (15 min) was 1.41 and the “furin cleavage Z-score” value (30 min) was -1.21 (inactive).

B2: HC2239 (peptide)
chain: CAEVVTSTPVAGNASASA
For B2, the “furin cleavage Z-score” value (7.5 min) was -0.71 (inactive), the “furin cleavage Z-score” value (15 min) was -0.517 (inactive) and the “furin cleavage Z-score” value (30 min) was -0.991 (inactive).

B3: HC1910 (peptide)
chain: CATTPCSGVWAGNASASA
For B3, the “furin cleavage Z-score” value (7.5 min) was -0.00612 (inactive), the “furin cleavage Z-score” value (15 min) was 1.65 and the “furin cleavage Z-score” value (30 min) was 0.601 (inactive).

B4: HC2138 (peptide)
chain: CAETVVCCSMAGNASASA
For B4, the “furin cleavage Z-score” value (7.5 min) was 0.723 (inactive), the “furin cleavage Z-score” value (15 min) was 1.46 and the “furin cleavage Z-score” value (30 min) was 0.375 (inactive).

B5: FS-460 (peptide)
chain: CALSRRLKRAAGNASASA
With B5 the “furin cleavage Z-score” value (7.5 min) was 12.9 (active), the “furin cleavage Z-score” value (15 min) was 10.6 (active) and the “furin cleavage Z-score” value (30 min) was 7.76 (active).

B6: FS-1930 (peptide)
chain: CARSKRSALRAGNASASA
In the case of B6, the “furin cleavage Z-score” value (7.5 min) is reported as 8.67 (active), the “furin cleavage Z-score” value (15 min) is reported as 9.74 (active) and the “furin cleavage Z-score” value (30 min) is reported as 9.58 (active).

B7: FS-3086 (peptide)
chain: CARSKRRHRTAGNASASA
In the case of B7, the “furin cleavage Z-score” value (7.5 min) is reported as 5.67 (active), the “furin cleavage Z-score” value (15 min) is reported as 4.65 (active) and the “furin cleavage Z-score” value (30 min) is reported as 6.42 (active).

B8: HC490 (peptide)
chain: CARSELSPLLAGNASASA
B8 was tested, and the “furin cleavage Z-score” value (7.5 min) was 0.997 (inactive), the “furin cleavage Z-score” value (15 min) was -1.17 (inactive) and the “furin cleavage Z-score” value (30 min) was 0.877 (inactive).

B9: HC287 (peptide)
chain: CALPATQLRRAGNASASA
With B9 the “furin cleavage Z-score” value (7.5 min) was -0.751 (inactive), the “furin cleavage Z-score” value (15 min) was -1.22 (inactive) and the “furin cleavage Z-score” value (30 min) was -0.432 (inactive).

B10: FS-3208 (peptide)
chain: CARSKRSRLLAGNASASA
B10 was tested, and the “furin cleavage Z-score” value (7.5 min) was 2.35, the “furin cleavage Z-score” value (15 min) was 5.37 (active) and the “furin cleavage Z-score” value (30 min) was 6.91 (active).

B11: HC1623 (peptide)
chain: CARSVRARLLAGNASASA
In the case of B11, the “furin cleavage Z-score” value (7.5 min) is reported as -0.453 (inactive), the “furin cleavage Z-score” value (15 min) is reported as 0.839 (inactive) and the “furin cleavage Z-score” value (30 min) is reported as -0.225 (inactive).

B12: FS-2305 (peptide)
chain: CARSKRQLRRAGNASASA
In the case of B12, the “furin cleavage Z-score” value (7.5 min) is reported as 5.77 (active), the “furin cleavage Z-score” value (15 min) is reported as 8.83 (active) and the “furin cleavage Z-score” value (30 min) is reported as 9.3 (active).

B13: FS-3085 (peptide)
chain: CARSKRPPLVAGNASASA
For B13, the “furin cleavage Z-score” value (7.5 min) was -1.04 (inactive), the “furin cleavage Z-score” value (15 min) was 1.04 and the “furin cleavage Z-score” value (30 min) was 0.266 (inactive).

B14: HC1136 (peptide)
chain: CALTVTQLLRAGNASASA
With B14 the “furin cleavage Z-score” value (7.5 min) was -0.529 (inactive), the “furin cleavage Z-score” value (15 min) was 1.28 and the “furin cleavage Z-score” value (30 min) was -0.0718 (inactive).

B15: HC1572 (peptide)
chain: CATPVNSWLGAGNASASA
For B15, the “furin cleavage Z-score” value (7.5 min) was -0.962 (inactive), the “furin cleavage Z-score” value (15 min) was 0.658 (inactive) and the “furin cleavage Z-score” value (30 min) was -0.136 (inactive).

B16: HC963 (peptide)
chain: CADQMWKCLIAGNASASA
With B16 the “furin cleavage Z-score” value (7.5 min) was -0.00547 (inactive), the “furin cleavage Z-score” value (15 min) was 0.512 (inactive) and the “furin cleavage Z-score” value (30 min) was 0.111 (inactive).

B17: HC2383 (peptide)
chain: CAEVPCHRASAGNASASA
For B17, the “furin cleavage Z-score” value (7.5 min) was -0.108 (inactive), the “furin cleavage Z-score” value (15 min) was 1.91 and the “furin cleavage Z-score” value (30 min) was 1.32.

B18: HC1527 (peptide)
chain: CAMLVCGDDLAGNASASA
With B18 the “furin cleavage Z-score” value (7.5 min) was -1.47 (inactive), the “furin cleavage Z-score” value (15 min) was -2.12 (inactive) and the “furin cleavage Z-score” value (30 min) was -1.71 (inactive).

B19: FS-3264 (peptide)
chain: CARSKRLMKRAGNASASA
B19 was tested, and the “furin cleavage Z-score” value (7.5 min) was 7.59 (active), the “furin cleavage Z-score” value (15 min) was 8.33 (active) and the “furin cleavage Z-score” value (30 min) was 6.04 (active).

B20: FS-2524 (peptide)
chain: CARSKRLLSDAGNASASA
In the case of B20, the “furin cleavage Z-score” value (7.5 min) is reported as 1.69, the “furin cleavage Z-score” value (15 min) is reported as 0.376 (inactive) and the “furin cleavage Z-score” value (30 min) is reported as 1.96.

B21: FS-3171 (peptide)
chain: CARSKRSTLLAGNASASA
B21 was tested, and the “furin cleavage Z-score” value (7.5 min) was 6.63 (active), the “furin cleavage Z-score” value (15 min) was 9.65 (active) and the “furin cleavage Z-score” value (30 min) was 8.72 (active).

B22: FS-2354 (peptide)
chain: CARMKRDTSLAGNASASA
B22 was tested, and the “furin cleavage Z-score” value (7.5 min) was 12.7 (active), the “furin cleavage Z-score” value (15 min) was 14.2 (active) and the “furin cleavage Z-score” value (30 min) was 10.6 (active).

B23: HC674 (peptide)
chain: CAAPITAYAQAGNASASA
For B23, the “furin cleavage Z-score” value (7.5 min) was -1.65 (inactive), the “furin cleavage Z-score” value (15 min) was -1.79 (inactive) and the “furin cleavage Z-score” value (30 min) was -0.691 (inactive).

B24: FS-2108 (peptide)
chain: CARVRRRGSPAGNASASA
With B24 the “furin cleavage Z-score” value (7.5 min) was -0.273 (inactive), the “furin cleavage Z-score” value (15 min) was 2.05 and the “furin cleavage Z-score” value (30 min) was 2.

B25: FS-2683 (peptide)
chain: CARIARFVLPAGNASASA
With B25 the “furin cleavage Z-score” value (7.5 min) was 2.58, the “furin cleavage Z-score” value (15 min) was 2.47 and the “furin cleavage Z-score” value (30 min) was 6.22 (active).

B26: FS-2406 (peptide)
chain: CARVRRHSDPAGNASASA
In the case of B26, the “furin cleavage Z-score” value (7.5 min) is reported as 10.2 (active), the “furin cleavage Z-score” value (15 min) is reported as 8.54 (active) and the “furin cleavage Z-score” value (30 min) is reported as 6.84 (active).

B27: HC495 (peptide)
chain: CATTQWQVLPAGNASASA
B27 was tested, and the “furin cleavage Z-score” value (7.5 min) was -0.0417 (inactive), the “furin cleavage Z-score” value (15 min) was 1.36 and the “furin cleavage Z-score” value (30 min) was 0.907 (inactive).

B28: FS-1801 (peptide)
chain: CARVPRTVLPAGNASASA
In the case of B28, the “furin cleavage Z-score” value (7.5 min) is reported as 1.52, the “furin cleavage Z-score” value (15 min) is reported as 0.946 (inactive) and the “furin cleavage Z-score” value (30 min) is reported as 3.87 (active).

B29: FS-2583 (peptide)
chain: CARQGRGSDPAGNASASA
For B29, the “furin cleavage Z-score” value (7.5 min) was -1.86 (inactive), the “furin cleavage Z-score” value (15 min) was -0.176 (inactive) and the “furin cleavage Z-score” value (30 min) was 0.17 (inactive).

B30: FS-2536 (peptide)
chain: CARVRRAVLPAGNASASA
With B30 the “furin cleavage Z-score” value (7.5 min) was 8.16 (active), the “furin cleavage Z-score” value (15 min) was 9.49 (active) and the “furin cleavage Z-score” value (30 min) was 9.52 (active).

B31: FS-3121 (peptide)
chain: CARVPRKVQPAGNASASA
With B31 the “furin cleavage Z-score” value (7.5 min) was -0.302 (inactive), the “furin cleavage Z-score” value (15 min) was 1.08 and the “furin cleavage Z-score” value (30 min) was 0.984 (inactive).

B32: FS-2028 (peptide)
chain: CARIARVVLQAGNASASA
For B32, the “furin cleavage Z-score” value (7.5 min) was -0.514 (inactive), the “furin cleavage Z-score” value (15 min) was -0.914 (inactive) and the “furin cleavage Z-score” value (30 min) was 1.2.

B33: HC909 (peptide)
chain: CAGIYRFVAPAGNASASA
In the case of B33, the “furin cleavage Z-score” value (7.5 min) is reported as -1.23 (inactive), the “furin cleavage Z-score” value (15 min) is reported as -0.739 (inactive) and the “furin cleavage Z-score” value (30 min) is reported as -0.847 (inactive).

B34: HC1309 (peptide)
chain: CALVETWKKPAGNASASA
In the case of B34, the “furin cleavage Z-score” value (7.5 min) is reported as 0.819 (inactive), the “furin cleavage Z-score” value (15 min) is reported as 0.268 (inactive) and the “furin cleavage Z-score” value (30 min) is reported as -0.773 (inactive).

B35: HC1163 (peptide)
chain: CAGIPFVSCQAGNASASA
With B35 the “furin cleavage Z-score” value (7.5 min) was -0.0749 (inactive), the “furin cleavage Z-score” value (15 min) was 0.44 (inactive) and the “furin cleavage Z-score” value (30 min) was -1.36 (inactive).

B36: HC2438 (peptide)
chain: CATREVPCHRAGNASASA
B36 was tested, and the “furin cleavage Z-score” value (7.5 min) was 0.921 (inactive), the “furin cleavage Z-score” value (15 min) was 2.06 and the “furin cleavage Z-score” value (30 min) was 2.03.

B37: FS-1356 (peptide)
chain: CALGGRRKRNAGNASASA
In the case of B37, the “furin cleavage Z-score” value (7.5 min) is reported as 11.1 (active), the “furin cleavage Z-score” value (15 min) is reported as 12.5 (active) and the “furin cleavage Z-score” value (30 min) is reported as 7.53 (active).

B38: HC1662 (peptide)
chain: CAVGIYLLPNAGNASASA
For B38, the “furin cleavage Z-score” value (7.5 min) was 0.402 (inactive), the “furin cleavage Z-score” value (15 min) was 0.33 (inactive) and the “furin cleavage Z-score” value (30 min) was -0.482 (inactive).

B39: HC1446 (peptide)
chain: CAKGGRKPARAGNASASA
With B39 the “furin cleavage Z-score” value (7.5 min) was -0.269 (inactive), the “furin cleavage Z-score” value (15 min) was -0.328 (inactive) and the “furin cleavage Z-score” value (30 min) was -1.51 (inactive).

B40: HC216 (peptide)
chain: CADPRRRSRNAGNASASA
In the case of B40, the “furin cleavage Z-score” value (7.5 min) is reported as 4.59 (active), the “furin cleavage Z-score” value (15 min) is reported as 5.65 (active) and the “furin cleavage Z-score” value (30 min) is reported as 5.55 (active).

B41: FS-340 (peptide)
chain: CAKGGRRSRNAGNASASA
With B41 the “furin cleavage Z-score” value (7.5 min) was 4.05 (active), the “furin cleavage Z-score” value (15 min) was 5.15 (active) and the “furin cleavage Z-score” value (30 min) was 6.68 (active).

B42: FS-1357 (peptide)
chain: CALINVRKRNAGNASASA
In the case of B42, the “furin cleavage Z-score” value (7.5 min) is reported as 0.912 (inactive), the “furin cleavage Z-score” value (15 min) is reported as 2.51 and the “furin cleavage Z-score” value (30 min) is reported as 1.58.

B43: TR6 (peptide)
chain: CALGIRSFRNAGNASASA
In the case of B43, the “furin cleavage Z-score” value (7.5 min) is reported as 1.49, the “furin cleavage Z-score” value (15 min) is reported as 1.8 and the “furin cleavage Z-score” value (30 min) is reported as -0.165 (inactive).
